# The whole screen tested about 68,000 compounds, of which about 2,700 (4%) showed an effect of 50% or more. The full list was thinned out, with strong results kept by preference.
# System: Plasmodium berghei
# Experiment: Screen against P. berghei liver stage (PbLuc), transformed with Luciferase, at 2uM
# Assay type: functional, HepG2
# Settings: tested at 2 uM
row,SMILES,INHIBITION [%]
1,Fc1ccc(OCCCN2CCOC(Cn3cncn3)C2)cc1 (configuration not stated),-20.71
2,Fc1ccc(CN2CCC3(CC2)CC(c2cccnc2)CO3)cc1 (configuration not stated),-14.21
3,Cn1cc(C(=O)N2CC[C@@H]3[C@@H]2CCN3Cc2ccccc2)cn1,28.85
4,CCN(CC)C1COc2c(cc(Br)c(C)c2Br)C1=O (configuration not stated),58.18
5,CC(=O)NCCC1CCCCN1S(=O)(=O)c1cccc(C#N)c1 (configuration not stated),-7.53
6,Cc1cnn(CC2CCCN2C(=O)c2ccccc2-n2cccn2)c1 (configuration not stated),76.38
7,COc1ccc(CNC(=O)c2ccc(Br)cn2)cc1,21.97
8,O=C(NCCN1CCOCC1)c1ccc(-c2ccccc2)[nH]c1=O,40.47
9,Cc1nn(C)c(Oc2ccc(Cl)cc2)c1CN1CCC(CN)C1 (configuration not stated),64.9
10,COCCn1cc2c(n1)C(CNC(=O)c1cc(C)[nH]c1C)OCC2 (configuration not stated),60.14
11,Cc1cc(S(=O)(=O)NCC(C)(O)CN(C)C)c(F)cc1F (configuration not stated),8.05
12,CC(CC(=O)NCCCn1cccn1)c1cccnc1 (configuration not stated),74.51
13,CC(C(=O)NC1CCN(C)CC1)n1nc(C(F)(F)F)c(Cl)c1C1CC1 (configuration not stated),-4.77
14,CC(=O)NCCCSC1CCN(c2ccccc2Cl)C1=O (configuration not stated),68.61
15,O=C(Nc1cc(CCC2CCN(CCO)CC2)ccn1)c1ccccn1,35.19
16,CNS(=O)(=O)c1ccc(CNC(=O)C2CN(C)CCO2)cc1 (configuration not stated),33.49
17,CCCNc1ncc(CN2CCN(C)C(=O)C2C)cn1 (configuration not stated),-29.46
18,O=C(c1ccc(-n2cccn2)nc1)N1CCCC(n2cccn2)C1 (configuration not stated),-9.61
19,CC(C)(C(=O)NCC(=O)NCc1ccccc1)c1ccccc1F,-3.22
20,c1ccc(CN2CCc3nnc(CN4CCCCC4)n3CC2)nc1,2.71
21,CC(C)CC(=O)N1CC(=O)N(Cc2ccco2)CC(O)C1 (configuration not stated),-6.69
22,O=C(CCCn1cncn1)N1CCC2(CCCN(CC3CC3)C2=O)C1 (configuration not stated),23.19
23,O=C(COC[C@@]12CCC[C@@H]1CN(C1CCCC1)C2)N1CCCC1,-9.14

row,SMILES,INHIBITION [%]
1,CC(=O)N1CCC2(CC1)CN(C(=O)c1cccc3[nH]ccc13)C2,57.92
2,O=C(N[C@@H]1CN(Cc2ccc3[nH]ccc3c2)C[C@H]1O)c1cscn1,-0.83
3,CCOc1ccc(Oc2cc(CN)ccn2)cc1,16.95
4,O=C(Nc1cn[nH]c1)N1CCN(CCSc2ccccc2)CC1,-11.24
5,Cc1nn(C)c(Oc2ccc(Cl)cc2)c1CN1CC[C@H](CO)[C@@H](O)C1,43.44
6,FC(F)(F)c1cccc(N2CCC(NCc3cccnc3)CC2)c1,47.23
7,Cc1nc(-c2cc(Cl)c3c(c2)CC(CN)O3)c[nH]1 (configuration not stated),74.44
8,CC(=O)N1Cc2ccccc2C[C@H]1C(=O)N(C)Cc1ccccn1,58.12
9,CCOc1ccc(Oc2cc(N)ccn2)cc1,4
10,CCC[C@H]1CN(C(=O)Cn2ccccc2=O)C[C@@H]1NS(C)(=O)=O,5.21
11,CCn1cc(CNc2ccc(F)c(F)c2)cn1,-11.55
12,CN1CCN(CC(NCc2ccc(F)c(F)c2)c2ccccc2)CC1 (configuration not stated),12.57
13,CN(CCCNC(=O)c1ccc(C#N)cc1)CC(F)(F)F,26.11
14,Cc1nc(N(C)Cc2cccc(O)c2)nc2cc(S(C)(=O)=O)ccc12,33.4
15,Cc1cccc(CN2CCC3(CCN(c4ccccn4)C3)C2=O)c1 (configuration not stated),17.39
16,COc1ccc(C2=Nn3c(CN)nnc3-c3ccccc3C2)cc1,42.64
17,Cc1nn(C)c(C)c1C1CCCN1C(=O)c1ccc(C(N)=O)cn1 (configuration not stated),-27.71
18,O=C1CC(c2ccc(CO)o2)c2cnn(Cc3ccco3)c2N1 (configuration not stated),-1.11
19,c1ccc(CN2CCC3(CC2)Nc2ccccc2CO3)cc1,17.25
20,Cn1cnc(S(=O)(=O)N2CC3(CCN(c4ccccc4)C3)C2)c1,15.42
21,Cc1ccc(CCC(=O)N2CCOCC2c2ncon2)c(C)c1 (configuration not stated),35.23
22,CCC(CN1CCCC1)NC(=O)C1(c2cccc(F)c2)CC1 (configuration not stated),6.64
23,Nc1nccnc1C1CN(C(=O)c2ccnnc2)CCO1 (configuration not stated),27.39

row,SMILES,INHIBITION [%]
1,c1coc(-c2nc3c(c(N4CCCN5CCC[C@H]5C4)n2)CCNCC3)c1,-53.14
2,CC(SCCC(=O)NC(N)=O)c1cccc(F)c1 (configuration not stated),4.07
3,Cc1noc(C(C)C)c1C(=O)NCCN1CCCCCC1=O,60.21
4,COCCN1C[C@@H]2CN(S(=O)(=O)c3cccs3)C[C@@H]2C1=O,-8.59
5,Cc1csc2ncc(-c3ccnc(N4CCN(C)CC4)n3)c(=O)n12,-23.11
6,CN(CCCOc1ccccc1Cl)C(=O)CN1CCCCCC1=O,50.42
7,c1cn(-c2ccc(CN3CCOC(Cn4cncn4)C3)cc2)cn1 (configuration not stated),40.88
8,Cc1nccc([C@@H]2C[C@@H]3CCN(S(=O)(=O)N(C)C)C[C@H]3O2)n1,54.16
9,O=C1CCC2(CCN(Cc3cscn3)CC2)CN1CCCO,-8.8
10,Cc1cccc(N2CCC3(CCN(C(=O)c4cccnc4)CC3)C2)n1,7.29
11,Cc1c(C(=O)N(C)C)cccc1N(C)S(C)(=O)=O,-0.02
12,COc1cccc(OCCCc2cncc(C(N)=O)c2)c1,61.08
13,O=C(c1ccoc1)N1CCC2(CC1)COC(COc1ccccn1)C2 (configuration not stated),24.51
14,Cc1ncc(CNCC(C)O)c2cc(C(=O)c3ccc(Br)cc3)oc12 (configuration not stated),-4.01
15,CCN(CC)C(=O)c1ccc(Cl)c(NC(=O)c2cnc(C)cn2)c1,20.71
16,CN1CCN(c2cccc(Cl)c2CNCCS(C)(=O)=O)CC1,4.42
17,O=C(NCCNc1ncccn1)C1CC(=O)N(Cc2ccccn2)C1 (configuration not stated),35.65
18,O=C(c1ccccc1F)N1CCN(c2ccc(-n3cccc3)nn2)CC1,-17.9
19,CSCCC(=O)N1CCN(CC(C)O)CC1 (configuration not stated),52.3
20,Cc1nn(C)c(N2CCOCC2)c1CNCc1ccnc(N(C)C)c1,17.11
21,Cn1c(C(F)(F)F)nn(CCNC(=O)Nc2ccccc2F)c1=O,37.87

# Reference: ChEMBL document CHEMBL4513216, “Probing the Open Global Health Chemical Diversity Library for Multistage-Active Starting Points for Next-Generation Antimalarials” (ACS Infect Dis, 2020)
